Data from PubChem BioAssay (Tox21).
“And” between values parts separate entries of the source, which are not always exact repeats. Equal values may be shown once. Records with an inconclusive call do not appear. Where a call stands in place of a potency, no number is given. The source made the active and inactive calls. Calls follow the shape of the dose curve; as a rule, active = well fitted inhibition curve with a large enough effect in the repeat runs; inconclusive = weak or mixed curves, or effect the other way; inactive = no such curve, though single readings can be large or run the other way.

Target: Nuclear receptor ROR-gamma (Homo sapiens) (UniProt P51449)
Assay: qHTS assay to identify small molecule antagonists of the retinoid-related orphan receptor gamma (ROR-gamma) signaling pathway (AID 1159521; also: nearly all actives have a fitted effect of over 50% in size)
Conditions: Tet-on RORgamma CHO cells, RORE-luciferase, 16 h; series mostly up to 92.4 µM
Source text: U.S. Tox21 Program National Center for Advancing Translational Sciences [NCATS] NIH Chemical Genomics Center [NCGC] U.S. Environmental Protection Agency [EPA] National Institutes of Environmental Health Sciences [NIEHS] National Toxicology Program [NTP] U.S. Food and Drug Administration [FDA] Tox21 Assay Overview: Nuclear steroid hormone receptors are involved in many biological processes including inflammatory responses, cell proliferation, and apoptosis. Environmental factors or compounds disrupting these nuclear receptor pathways and gene expression may promote susceptibility to immunotoxicants and autoimmune diseases. One important group of these expression factors are the retinoid-related orphan receptors. To assess compounds that may interfere with the retinoid-related orphan receptor gamma (ROR-gamma) transcription factor, a cell-based luciferase assay was used. The CHO cell-based assay utilizes a TET-inducible ROR expression factor and ROR response element-LUC reporter gene. Reporter gene activity was induced using Doxycycline Hyclate and measured after 16 hr incubation. Tet-on ROR gamma CHO cells were used to screen against the Tox21 10K compound library for ROR gamma antagonists by quantification of decreased reporter gene activity in terms of decreased luminescence.
Tox21 Assay Protocol Summary: Tet-on ROR gamma CHO cells were dispensed at 1,000 cells in 4 uL of culture medium per well into white wall/solid bottom 1536-well plates using a Multidrop Combi (Thermo Scientific, Waltham, MA) dispenser. Following incubation at 37 C and 5% CO2 for 4 hr, 23 nL of compounds dissolved in DMSO, positive controls or DMSO only were transferred by a Pintool station (Kalypsys, San Diego, CA) and after 2 hr incubation at 37 C, one ul of 1 uM (final concentration) of Doxycycline Hyclate was added to all the wells by using a Flying Reagent Dispenser (FRD) (Aurora Discovery, San Diego, CA). After 16 hr incubation at 37 C and 5% CO2, 5 uL of ONE-Glo reagent (Promega Corporation, Madison, WI) was added to each assay plate using FRD. After 30 min incubation at room temperature, luminescence was quantified on a ViewLux plate reader (Perkin Elmer, Waltham, MA).
Potency is read from the fitted curve at half-maximal effect.

SMILES	Potency
NC(=O)OCC(COC(N)=O)c1ccccc1	inactive
CC1=C(/C=C/C(C)=C/C=C/C(C)=C/C(=O)O)C(C)(C)CCC1	inactive
O=C(O)Cc1cccc2ccccc12	inactive
CC(=O)Oc1ccccc1C(=O)O	inactive
N[C@@H](Cc1c[nH]c2ccccc12)C(=O)O	inactive
C[C@]12C=CC(=O)C=C1CC[C@@H]1[C@@H]2C(=O)C[C@@]2(C)[C@H]1CC[C@]2(O)C(=O)CO	inactive
CC1(C)O[C@@H]2[C@@H](CO[C@@]3(COS(N)(=O)=O)OC(C)(C)O[C@@H]23)O1	inactive
COc1ccc(C(=O)c2ccccc2)c(O)c1	inactive
COC(=O)C1CCC(C(=O)OC)CC1 (stereo not given)	inactive
CC(=O)OC/C=C(C)/C=C/C=C(C)/C=C/C1=C(C)CCCC1(C)C	inactive
Cc1c(N(C)C)c(=O)n(-c2ccccc2)n1C	inactive
O=c1c(-c2ccc(O)cc2)coc2cc(O)cc(O)c12	inactive
CC(C)(C)NCC(O)c1ccc(O)c(CO)c1 (stereo not given)	inactive
COCCOCCOC	inactive
C/C=C/c1ccc(O)c(OC)c1	inactive
CCOCCO	inactive
COCC(C)N (stereo not given)	inactive
CCCCCCCCCCCCCCCCCC(=O)OCC(O)CO (stereo not given)	inactive
COc1ccccc1NC(=O)CC(C)=O	inactive
OC[C@@H](O)[C@@H](O)[C@H](O)[C@H](O)CO	inactive

SMILES	Potency
Cc1cccc(C)c1O	inactive
COc1cc2c(c(OC)c1OC)-c1ccc(OC)c(=O)cc1[C@@H](NC(C)=O)CC2	538 nM (active) and 686 nM (active) and 37.6 nM (active)
CCOC(=O)C(C)(C)Oc1ccc(Cl)cc1	inactive
COc1ccccc1O	inactive
CO[C@H]1C=CO[C@@]2(C)Oc3c(C)c(O)c4c(O)c(c(/C=N/N5CCN(C)CC5)c(O)c4c3C2=O)NC(=O)/C(C)=C\C=C[C@H](C)[C@H](O)[C@@H](C)[C@@H](O)[C@@H](C)[C@H](OC(C)=O)[C@@H]1C	inactive
CC(=O)/C=C/C1=C(C)CCCC1(C)C	inactive
CCCCC/C(C=O)=C\c1ccccc1	inactive
Oc1cccc(O)c1	inactive
CCCCOCCOCCOC(C)=O	inactive
NC(N)=NC(N)=NCCc1ccccc1	30.6 µM (active)
CCCCOCCOCCSC#N	inactive
OCCCc1ccccc1	inactive
CC(O)COc1ccccc1 (stereo not given)	inactive
CC(C)Cc1ccc(C(C)C(=O)O)cc1 (stereo not given)	inactive
C1CNCCN1	inactive
O=C1CCCCCN1	inactive
CCc1cc(C(N)=S)ccn1	inactive
O=C(O)CN(CC(=O)O)CC(=O)O	inactive
CCN1CCCC1=O	inactive
Nc1ccc(N=Nc2ccccc2)c(N)n1	inactive
